Sampled rows, rich in hits. Any-hit rate of the full collection: about 6.8%.
Cy5 interf NS3h = Cy5 fluorescence interference, HCV helicase counter-screen. 16,000 tested, 6% active. Cy5-dT15 DNA with NS3h; actives lie on both sides; signal over control mean, under 1 quenches. AID 720488. fluorescence interference ratio at 100 µM;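 active means compound fluorescence over control fluorescence at most 0.8, a quencher, or at least a set upper limit, an enhancer; inactive means ratio between 0.8 and the set upper limit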
NS3h inh CB = blocks HCV NS3 helicase binding to DNA; AID 687043; inhibition, % at 100 µM; 16,000 tested, 1.6% active; NS3h Cy5-dT15 DNA binding, fluorescence polarization;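 active means inhibition above the average over every tested compound plus 3 SD, cut at about 40% in these data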
Hits are given with their value; – = inactive.

SMILES	Cy5 interf NS3h	NS3h inh CB
O=C(Nc1ccccc1Cl)c1cccc(NC(=O)C(F)(F)F)c1	–	–
O=C1C2C3C=CC(C3)C2C(=O)N1c1cccc(-c2nc3ccccc3c(=O)o2)c1 (stereo unspecified)	0.76	–
O=C(Nc1ccccc1C(F)(F)F)c1cnn2c(C(F)(F)F)cc(-c3ccccc3)nc12	–	–
Cc1ccc(/C=N\N=C2/NC(=O)C(CC(=O)Nc3ccccc3C(F)(F)F)S2)o1 (stereo unspecified)	–	–
O=C1/C(=C/c2cccc3ccccc23)SC(=S)N1C1CCS(=O)(=O)C1 (stereo unspecified)	–	–
CCCCCCN1C(=O)C(O)=C(C(C)=O)C1c1ccc2c(c1)OCO2 (stereo unspecified)	–	–
COc1ccc(-n2c(O)c(C=Nc3ccc(Cl)cc3)c(=O)[nH]c2=O)cc1	0.78	–
CCOC(=O)C1=C(O)/C(=C/c2ccc(OC)c(OC)c2)SC1=Nc1ccc([N+](=O)[O-])cc1	–	–
O=C(C[n+]1ccc(C(=O)NCc2ccccc2)cc1)c1ccc(-c2ccccc2)cc1	0.76	–
O=C(Oc1ccc(-c2nc3ccccc3[nH]2)cc1)c1ccc(Cl)cc1	–	–
O=C1C(=C2c3ccccc3C(=O)C2C2c3ccccc3Oc3ccccc32)C(=O)c2ccccc21 (stereo unspecified)	0.8	–
O=C1/C(=C/c2ccc(F)cc2)SC(=S)N1C1CCS(=O)(=O)C1 (stereo unspecified)	–	–
CC(=O)Oc1cccc(N2C(=O)c3ccc(C(=O)Nc4cccc(C(=O)NCC(C)C)c4)cc3C2=O)c1	0.73	–
O=C(O)CCCCCN1C(=O)C(=O)C(=C(O)c2ccc(F)cc2)C1c1ccc(Cl)cc1 (stereo unspecified)	–	–
Cc1cc(NC(=O)CCN2C(=O)/C(=C/c3ccc(F)cc3)SC2=S)no1	–	–
O=C(O)CCP(=O)(O)C(O)c1ccccc1 (stereo unspecified)	–	–
CCOc1cc(OCC)cc(C(=O)Nc2ccc(F)cc2)c1	–	–
CC(=O)c1ccc(N2C(=O)c3ccc(C(=O)O)cc3C2=O)cc1	–	–
CC(=O)c1ccc(NC(=S)NC(=O)/C=C/c2ccccc2)cc1	–	–
O=[N+]([O-])c1ccc(CSc2nnc(-c3cccc(F)c3)n2-c2ccccc2)cc1	0.79	–
Cc1ccc(N2NC(=O)/C(=C\c3ccc(Br)cc3)C2=O)cc1	–	–
O=C1C2C(c3ccccc3Cl)OC3(C(=O)c4ccccc4C3=O)C2C(=O)N1c1ccccc1C(F)(F)F (stereo unspecified)	–	–
O=[N+]([O-])c1ccc(-c2cc(-c3ccc(I)cc3)n[nH]2)cc1	1.2	–
O=C(CCNc1ccc(F)cc1)c1cccs1	–	–
Cc1ccc(CSc2nnc(-c3cccc(F)c3)n2-c2ccccc2)cc1	–	–
SMILES	Cy5 interf NS3h	NS3h inh CB
O=C(O)/C=C\C(=O)Nc1cccc(O)c1	–	–
O=C(Nc1ccc(-c2nc3ccccc3s2)c(O)c1)c1ccc(-c2cccc([N+](=O)[O-])c2)o1	0.56	–
COc1ccc(C2C(C(C)=O)C(=O)CC(C)(O)C2C(C)=O)c(OC)c1 (stereo unspecified)	–	–
CCC(=O)Nc1sc2c(c1C(=O)Nc1ccc(OC)cc1)CCC2	–	–
c1cnc2cc3c(cc2n1)Nc1nonc1N3	–	–
O=c1c(C=NCc2ccc(F)cc2)c(-c2ccccc2)[nH]n1-c1nc2ccccc2s1	–	–
CCN(CC)/C(=N\OCc1ccc(Cl)cc1Cl)c1nonc1N	0.67	–
Cc1ccc(OCCNC(=O)Cc2cccc3ccccc23)cc1	–	–
COC(=O)CN1C(=O)/C(=C\c2ccco2)SC1=S	–	–
O=C(NC(=S)Nc1cccc(Cl)c1)c1ccco1	–	–
Cc1ccc(N2C(=O)CC(NCc3ccco3)C2=O)cc1 (stereo unspecified)	–	–
CC(C)CNC(=O)c1ccccc1NC(=O)C(c1ccccc1)c1ccccc1	–	–
O=C1c2ccccc2C(=O)N1CCc1nc2ccccc2c(=O)n1-c1nccs1	0.59	–
CCCOc1ccc(C(=O)Nc2ccc(Br)cc2C(=O)O)cc1	–	–
O=C(Oc1cccc2ccccc12)c1ccco1	0.57	–
COc1ccc(C2(CNC(=O)c3cccc(Cl)c3)CCCC2)cc1OC	–	–
CCN(CC)c1ccc(NC(=O)c2cccc(Cl)c2Cl)cc1	–	–
O=C1c2cccc3cccc(c23)C(=O)N1/N=C\c1ccc(Br)cc1	–	–
C=CCc1c(C)nc2cc(-c3ccc(C)cc3)[nH]n2c1=O	1.2	62
O=C(NCCN1CCOCC1)C(=O)NCc1ccc(Cl)cc1	1.3	–
CC(NC(=O)C(=O)NCC1CCCO1)c1ccccc1 (stereo unspecified)	0.64	–
CCOC(=O)c1c(N)n(-c2ccccc2O)c2nc3ccccc3nc12	–	–
CCOC(=O)c1ccc(NC(=O)C2CN(S(=O)(=O)c3ccccc3)CCN2S(=O)(=O)c2ccccc2)cc1 (stereo unspecified)	–	–
O=C(COc1ccccc1)Nc1ccc(Cc2ccncc2)cc1	0.71	–
O=C(O)C(C(=O)O)C1c2ccccc2Oc2ccccc21	–	–
SMILES	Cy5 interf NS3h	NS3h inh CB
N#Cc1conc1-c1ccc(Br)cc1	–	–
NS(=O)(=O)c1ccc(NC(=O)C(=Cc2ccc(Br)cc2)NC(=O)c2ccccc2Cl)cc1	–	–
Cc1ccc2cccc(OC(=O)c3ccc(Br)o3)c2n1	–	–
N/C(Cc1cccc2ccccc12)=N/OC(=O)c1ccco1	–	–
CCOc1cc(OCC)cc(C(=O)Nc2cc(-c3nc4ccccc4s3)ccc2C)c1	–	–
CCCOc1c(Br)cc(C2C3=C(CC(C)(C)CC3=O)OC3=C2C(=O)CC(C)(C)C3)cc1OC	–	–
CC(C)C(=O)Nc1ccc2oc(-c3ccc(Cl)cc3)nc2c1	0.5	–
COC(=O)C(=O)C=C(O)c1ccc(C)cc1	–	–
CCOc1cc(C=C2C(=O)NC(=S)NC2=O)ccc1OCCOc1ccccc1OC	–	–
COc1cc(C(=O)NCc2ccc(C)cc2)c([N+](=O)[O-])cc1OC	0.69	–
O=C(NCCCNc1ccc([N+](=O)[O-])cc1Cl)c1ccc(F)cc1	–	–
O=C(NC(=S)Nc1cccc(NC(=O)c2ccccc2Cl)c1)c1ccco1	–	44
CCCOc1ccc(C2C3=C(CC(C)(C)CC3=O)OC3=C2C(=O)CC(C)(C)C3)cc1OCC	0.78	–
O=C(Nc1cccc2nsnc12)C(c1ccccc1)c1ccccc1	–	–
CC(Oc1ccc(Cl)cc1Cl)C(=O)NCCN(C)C (stereo unspecified)	0.71	–
CCCCOc1ccc(NC(=O)CCSc2nccn2C)cc1	0.69	–
CC(C)CC(NC(c1ccccc1)(c1ccccc1)c1ccccc1)C(=O)O (stereo unspecified)	0.58	–
Cc1nc2sc3c(c2c2nncn12)CCCC3	0.66	–
CC12CC3CC(C)(C1)CC(C(=O)Nc1ccc(Cl)cc1)(C3)C2	–	–
COc1ccc(Cl)cc1NC(=O)C1=C(C)NC(=O)NC1c1ccc(Br)cc1 (stereo unspecified)	–	–
COc1ccc(-c2nc(-c3ccccc3)c(-c3ccccc3)[nH]2)cc1[N+](=O)[O-]	–	–
O=C(Oc1cccc2ccccc12)c1ccc(Cl)cc1Cl	0.64	–

Screens deposited in PubChem BioAssay by Milwaukee Institute for Drug Discovery.
